In the supplement of paper PMC9177965:

Test system: HT29 RNF43 G659fs (RNF43 659mut, CRISPR-edited)
Assay: cell viability activity relative to DMSO (negative = inhibition); higher = more viable cells (less growth inhibition)
Conditions: 5 µM; 96 h
Experimental: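 Broad Repurposing Library primary screen at a single dose of 5 uM. HT29 sg-Ctrl and HT29 RNF43 G659fs CRISPR-edited isogenic cells were seeded at 2500 cells/well in 384-well plates in duplicate and treated for 96 h. Viability was read by CellTiter-Glo and reported as % activity relative to DMSO, with MG132 as the positive control (negative = growth inhibition).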

Row | SMILES | cell viability activity [%]
1 | CCN(c1cc(C#CCN2CCOCC2)cc(C(=O)NCc2c(C)cc(C)[nH]c2=O)c1C)[C@H]1CC[C@H](N(C)CCOC)CC1 | -37.5
2 | C#C[C@]1(O)CC[C@H]2[C@@H]3CCC4=C(CCC(=O)C4)[C@H]3CC[C@@]21C | -62.8
3 | Nc1nc2[nH]cnc2c(=S)[nH]1 | -81.6
4 | COc1cc(N2CCC(N3CCN(C)CC3)CC2)ccc1Nc1ncnc(Nc2ccccc2S(=O)(=O)C(C)C)n1 | -33.3
5 | CN1CCN(CCCN2c3ccccc3Sc3ccc(C(F)(F)F)cc32)CC1 | -34.4
6 | Cc1cccc(/C=N/Nc2cc(N3CCOCC3)nc(OCCc3ccccn3)n2)c1 | -66
7 | CC[C@@]1(O)C(=O)OCc2c1cc1n(c2=O)Cc2cc3c([N+](=O)[O-])cccc3nc2-1 | -93.9
8 | OC[C@H]1O[C@@H](Oc2cc(O)cc(/C=C/c3ccc(O)cc3)c2)[C@H](O)[C@@H](O)[C@@H]1O | -34.4
9 | Cc1ccc(/C=C2\CNC/C(=C\c3ccc(C)cc3)C2=O)cc1 | -93.6
10 | Oc1c(Cl)cc(Cl)c(Cl)c1Cc1c(O)c(Cl)cc(Cl)c1Cl | -49
11 | COc1cc(OC)c(/C=C/S(=O)(=O)Cc2ccc(OC)c(NCC(=O)O)c2)c(OC)c1 | -58.2
12 | CN(C)C/C=C/C(=O)Nc1ccc(C(=O)Nc2cccc(Nc3ncc(Cl)c(-c4c[nH]c5ccccc45)n3)c2)cc1 | -87.2
13 | COc1ccc(/C=C\c2cc(OC)c(OC)c(OC)c2)cc1O | -64.6
14 | CC(C)CCN1c2nc(Nc3cc(F)c(O)c(F)c3)ncc2N(C)C(=O)C1C (stereo not given) | -29.4
15 | CNC(=O)c1ccccc1Nc1cc(Nc2ccc(N3CCOCC3)cc2OC)ncc1C(F)(F)F | -64.6
16 | Cc1cc(Nc2cc(N3CCN(C)CC3)nc(/C=C/c3ccccc3)n2)n[nH]1 | -74.6
17 | Nc1ccc(-c2cccc3c(=O)cc(N4CCOCC4)oc23)cc1 | -64.9
18 | CC(C)Nc1cc(-c2c[nH]c(C(=O)N[C@H](CO)c3cccc(Cl)c3)c2)c(Cl)cn1 | -71.1
19 | Cc1cc(I)ccc1Nc1c(C(=O)NOCC2CC2)cc(F)c(F)c1F | -65.5
20 | CCCCC(=O)O[C@H]1CC[C@H]2[C@@H]3CCc4cc(O)ccc4[C@H]3CC[C@]12C | -22.9

Row | SMILES | cell viability activity [%]
21 | O=C(CCCCCCNC(=O)c1cnc(N(c2ccccc2)c2ccccc2)nc1)NO | -34.4
22 | c1ccc2c(-c3cnn4cc(-c5ccc(N6CCNCC6)cc5)cnc34)ccnc2c1 | -95.2
23 | C[C@]12CC[C@@H]3c4ccc(O)cc4C[C@@H](CCCCCCCCC[S+]([O-])CCCC(F)(F)C(F)(F)F)[C@H]3[C@@H]1CC[C@@H]2O (stereo not given in full) | -38.7
24 | CC(C)(N)c1cc(C(=O)N[C@@H]2CCc3ccc(Oc4ccnc5c4CCC(=O)N5)cc3C2)cc(C(F)(F)F)c1 | -57.8
25 | CCCCCCCCCCCC[N+](C)(C)CCOc1ccccc1 | -84.4
26 | Nc1nc(=O)n([C@H]2C[C@H](O)[C@@H](CO)O2)cc1F | -64.2
27 | CN(C)C(=O)C(CCN1CCC(O)(c2ccc(Cl)cc2)CC1)(c1ccccc1)c1ccccc1 | -67.6
28 | C[n+]1cc2c3c(ccc2c2ccc4cc5c(cc4c21)OCO5)OCO3 | -97.3
29 | COCC[n+]1c2c(n(Cc3cnccn3)c1C)C(=O)c1ccccc1C2=O | -96.6
30 | COC[C@H](NC(=O)c1cnc(C)s1)C(=O)N[C@@H](COC)C(=O)N[C@@H](Cc1ccccc1)C(=O)[C@@]1(C)CO1 | -95.3
31 | N#CC1(c2ccc(NC(=O)c3cccnc3NCc3ccncc3)cc2)CCCC1 | -45.5
32 | Nc1nccc2c1ncn2C1C=C(CO)C(O)C1O (stereo not given) | -38.4
33 | COc1cc(N2CCC(N3CCN(C)CC3)CC2)ccc1Nc1ncc(Cl)c(Nc2ccccc2P(C)(C)=O)n1 | -82.9
34 | Cn1ccc2cc(NC(=O)Nc3cccnc3)ccc21 | -29.2
35 | CCCCCCCCCCCCCCC[C@@H](O)[C@@H](N)CO | -36.8
36 | FC(F)c1nc2ccccc2n1-c1nc(N2CCOCC2)nc(N2CCOCC2)n1 | -33
37 | COC(=O)[C@H]1[C@H]2C[C@@H]3c4[nH]c5cc(OC)ccc5c4CCN3C[C@H]2C[C@@H](OC(=O)c2cc(OC)c(OC)c(OC)c2)[C@@H]1OC | -26.1
38 | Fc1ccc(-n2cc(CCCCN3CCC4(CC3)OCc3ccccc34)c3ccccc32)cc1 | -70.6
39 | COc1cccc(Nc2ncnn3ccc(CN4CC[C@@H](N)[C@H](O)C4)c23)c1 | -24
40 | Cc1ccc(C(=O)Nc2ccc(CN3CCN(C)CC3)c(C(F)(F)F)c2)cc1C#Cc1cnc2[nH]ncc2c1 | -96.2
